This is part of a sample that, as a whole, favours compounds with a hit. Of some 83,000 tested, about 20% had one in any assay.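 96-well plates, one dose, 48 hours. Percent growth reported; active if below 10.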 Values without a mark were called inactive. Active and inactive are the calls of the source.
Experiments:
Test in all cases: NCI-60 one-dose screen, 48 h (100 = growth as untreated, 0 = no growth, -100 = all killed)
Settings in all cases: 10 µM
DU-145 prostate = test system: DU-145 prostate
K-562 leukemia = test system: K-562 leukemia
MALME-3M melanoma = test system: MALME-3M melanoma
MDA-MB-231 breast = test system: MDA-MB-231 breast
SF-268 CNS = test system: SF-268 CNS
SF-295 CNS = test system: SF-295 CNS
SF-539 CNS = test system: SF-539 CNS
UACC-257 melanoma = test system: UACC-257 melanoma
M14 melanoma = test system: M14 melanoma
HCT-15 colon = test system: HCT-15 colon
HT29 colon = test system: HT29 colon
SNB-75 CNS = test system: SNB-75 CNS
SNB-19 CNS = test system: SNB-19 CNS
U251 CNS = test system: U251 CNS
PC-3 prostate = test system: PC-3 prostate
SK-MEL-5 melanoma = test system: SK-MEL-5 melanoma
UACC-62 melanoma = test system: UACC-62 melanoma
LOX IMVI melanoma = test system: LOX IMVI melanoma
SK-MEL-28 melanoma = test system: SK-MEL-28 melanoma

| SMILES | growth (DU-145 prostate) | growth (K-562 leukemia) | growth (MALME-3M melanoma) | growth (MDA-MB-231 breast) | growth (SF-268 CNS) | growth (SF-295 CNS) | growth (SF-539 CNS) | growth (UACC-257 melanoma) | growth (M14 melanoma) | growth (HCT-15 colon) | growth (HT29 colon) | growth (SNB-75 CNS) | growth (SNB-19 CNS) | growth (U251 CNS) | growth (PC-3 prostate) | growth (SK-MEL-5 melanoma) | growth (UACC-62 melanoma) | growth (LOX IMVI melanoma) | growth (SK-MEL-28 melanoma) |
| --- | --- | --- | --- | --- | --- | --- | --- | --- | --- | --- | --- | --- | --- | --- | --- | --- | --- | --- | --- |
| O=c1[nH]c2ccccc2cc1CSc1ccc(Nc2nccc(-c3ccc(Cl)cc3)n2)cc1 | -52% (active) | 36.2% | -54.3% (active) | -56.1% (active) | 2.16% (active) | -90.8% (active) | -89% (active) | 54.1% | 30.8% | 8.92% (active) | 0.0418% (active) | -41.8% (active) | -40.3% (active) | -72.3% (active) | 8.58% (active) | 48.2% | 23.7% | -79.6% (active) | 43.2% |
| Cc1ccc2nc(COc3ccc(C(=O)NNC(=S)NC(=O)c4ccccc4)cc3)[nH]c2c1 | 64.7% | 21.8% | 80.9% | 71.5% | 55.2% | 25.3% | 41.9% | 83.4% | 65.2% | 14.9% | 43.6% | 41.6% | 52.4% | 43.3% | 50.2% | 46.1% | 51.9% | 34% | 55.6% |
| CCCn1c(=O)c2[nH]c(-c3ccc(OCc4nc5ccccc5[nH]4)cc3)nc2n(CCC)c1=O | 54% | 76% | -36.4% (active) | -42.6% (active) | 38% | 37.4% | -44.3% (active) | 82.3% | 73.7% | 63.2% | 61.2% | 34.9% | 37.1% | 2.91% (active) | 77.3% | 44.6% | 35.5% | -2.38% (active) | 102% |
| CCOC(=O)CNC(=O)CN(Cc1ccccc1)C(=O)[C@@]1(C)CCC[C@]2(C)[C@H]3C[C@H]4C(C(C)C)=C[C@]3(CC[C@H]21)[C@@H]1C(=O)OC(=O)[C@@H]14 | 92.8% | 24.9% | 101% | 88.1% | 92.7% | 48.6% | 91.8% | 89.5% | 73.3% | 18% | 42% | 81.7% | 67.7% | 44.4% | 39.2% | 83.5% | 64.4% | 24% | 82.5% |
| COc1ccc2c(c1)N=C(C(=O)O)/C2=C/c1sc(Nc2ccc(O)cc2)nc1O | 94.1% | 29.1% | 50.7% | 63.7% | 78.1% | 76.5% | 52.1% | 81.3% | 72.3% | 53.9% | 95.9% | 67.2% | 70.1% | 67.7% | 76% | 83% | 42.9% | 49.2% | 80.5% |
| O=C1N/C(=N\c2nccs2)S/C1=C\c1cccs1 | 53.2% | 20.1% | 28.9% | 47.6% | 44.7% | 13.4% | 21.8% | 49.6% | 9.09% (active) | 17.4% | 39.6% | 69.6% | 30.6% | 29.5% | 41.3% | -76.9% (active) | -18.9% (active) | 8.62% (active) | 14.6% |
| N#Cc1ccc(-c2nn(-c3ccc(C(=O)O)cc3)cc2CNc2cc(Cl)cc(C(F)(F)F)c2)cc1 | 26.7% | 19.4% | 14.7% | 27.7% | 31.9% | 9.39% (active) | -26.4% (active) | 14.9% | 11.3% | 7.93% (active) | 18.8% | 31% | 20.9% | 18.5% | 14.1% | -64.1% (active) | -48.8% (active) | -24% (active) | 12.2% |
| O=C(CNc1nc(-c2ccccc2)cs1)Nc1ccc([N+](=O)[O-])cc1 | 45.2% | 9.52% (active) | -66.6% (active) | -13.4% (active) | 38.4% | 26% | -28.2% (active) | 39.5% | 30.2% | -23.5% (active) | -44.9% (active) | 87.6% | 38.3% | 9.22% (active) | 33.7% | -69.3% (active) | 9.93% (active) | -19.5% (active) | -6.86% (active) |
| CCOP(=O)(OCC)O[C@H]1CCC(=O)[C@@H]2[C@H]1[C@H]1C[C@@H]3[C@@]4(C)CCCC(C)(C(=O)OC)[C@@H]4CC[C@@]23C=C1C(C)C (some centres undefined) | 83.1% | 30.1% | 86.2% | 67% | 76.4% | 69.1% | 71.7% | 41.8% | 55.4% | 49.8% | 42.5% | 100% | 68.1% | 42.1% | 23.5% | 18.1% | 46.1% | 62.4% | 72.7% |
| CN1C(=O)N(C)C2SC(N/N=C/C=C/c3ccccc3)=NC21 (centres undefined) | 84.2% | 25.3% | 66.8% | 82.4% | 75.2% | 72.7% | 75.7% | 83.1% | 54.7% | 37.2% | 73.2% | 89.7% | 72.5% | 79.2% | 75.5% | 57.9% | 41.7% | 68.1% | 69.5% |
| CN1CCN(Cc2ccc(NC(=O)c3cncc(C#Cc4cnc5ccc(N[C@@H]6CCOC6)nn45)c3)cc2C(F)(F)F)CC1 | -100% (active) | -0.568% (active) | -99.1% (active) | -94.7% (active) | -80.7% (active) | -98.6% (active) | -100% (active) | -85.9% (active) | -83.3% (active) | -85.6% (active) | -44.4% (active) | -96.1% (active) | -100% (active) | -82.3% (active) | -46.9% (active) | -100% (active) | -90% (active) | -100% (active) | -95.3% (active) |
| CCCCSc1nc(Nc2ccc(/C(C)=N/NC(N)=S)cc2)c(C#N)c(-c2ccccc2)n1 | 36.2% | 33% | 35.2% | 18.3% | 67% | 24.7% | 19.3% | 90.3% | 76.6% | 38.4% | 61.2% | 96.8% | 50% | 18.8% | 28.9% | 54.9% | 64.5% | 5.73% (active) | 66.3% |
| O=C(Nc1cccc([N+](=O)[O-])c1)Nc1cccc([N+](=O)[O-])c1 | 82% | 57.6% | 98.6% | 87.5% | 79.9% | 76.3% | 93% | 93.2% | 87.2% | 62.7% | 87.3% | 90.5% | 81.7% | 88.7% | 52% | 69.6% | 68.5% | 87.7% | 88.7% |
| Cc1cc(C)nc(NS(=O)(=O)c2ccc(N/C(N)=N/c3nccc(-c4cccs4)n3)cc2)n1 | 109% | 89.3% | 94.2% | 87% | 99.4% | 92.6% | 80.4% | 111% | 106% | 97.4% | 108% | 78.6% | 100% | 102% | 86.6% | 96.2% | 96.3% | 77.8% | 106% |
| CCOc1ccc(Nc2nc3ccccc3nc2Nc2ccc(OCC)cc2)cc1 | 45.1% | 30.2% | 83.7% | 67.7% | 40% | 43.3% | 80.8% | 75% | 37.6% | 26.8% | 27.9% | 90.9% | 39.7% | 32.3% | 19.8% | 81.6% | 73.3% | 83.8% | 99% |
| Cc1ccc(/C(CSc2nnc(-c3c[nH]c4ccccc34)n2-c2ccccc2)=N/O)cc1 | -60.2% (active) | 1.59% (active) | 16.7% | -82.1% (active) | -60.1% (active) | -49.9% (active) | 10.1% | 35.7% | -64.4% (active) | -62.4% (active) | 6.35% (active) | -44.2% (active) | -18.5% (active) | 10.4% | -46.5% (active) | 34.1% | -52.6% (active) | -88.2% (active) | 62.5% |

Source: PubChem BioAssay (NCI)
